RGS7-Gao reg: human RGS7-Galphao interaction regulation; P09471; Multiplexed bead flow cytometry, RGS7-Galphao binding; actives lie on both sides; binding response (% of control), % at 10 µM; actives 0.35% (n = 220,000); in the data active means binding response below about 49% or above about 150%; inconclusive means no clear call, values can overlap the other calls; inactive means in between;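 further: fluorescent Galphao held in activated GDP-AlF4 state binding bead-coupled RGS7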
Target sequence (P09471 whole entry, looked up): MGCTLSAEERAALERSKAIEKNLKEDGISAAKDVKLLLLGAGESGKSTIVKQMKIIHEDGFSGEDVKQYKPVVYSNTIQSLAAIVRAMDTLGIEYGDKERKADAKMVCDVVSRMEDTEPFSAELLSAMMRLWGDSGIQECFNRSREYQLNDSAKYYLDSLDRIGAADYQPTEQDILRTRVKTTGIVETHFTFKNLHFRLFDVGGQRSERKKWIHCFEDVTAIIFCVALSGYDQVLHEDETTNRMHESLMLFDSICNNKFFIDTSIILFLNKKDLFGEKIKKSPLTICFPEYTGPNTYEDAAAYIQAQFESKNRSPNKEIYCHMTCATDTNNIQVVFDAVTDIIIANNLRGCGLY
Avidin fluor: compound fluoresces at 488/530 nm on avidin beads. fluorescence (KMESF) at 10 µM. AID 1775. compound fluorescence 488/530 nm, flow cytometry; stronger effect = higher value. actives 0.38% (n = 220,000); in the data active means fluorescence above about 47
RGS4-Gao reg: modulates binding of RGS4 to human Galphao | P09471 | Multiplexed bead flow cytometry; actives lie on both sides | actives 0.33% (n = 220,000) | binding response (% of control), % at 10 µM | AID 1415; in the data active means binding response below about 49% or above about 150%; inactive means in between;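 further: fluorescent Galphao activated with aluminum fluoride binding bead-coupled RGS4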
RGS8-Gao: modulates binding of RGS8 to human Galphao | multiplexed bead flow cytometry; actives lie on both sides | actives 0.34% (n = 220,000) | response (percent of control binding), % at 10 µM; in the data active means response below about 60% or above about 140%; inactive means in between;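 further: Galphao activated as the GDP aluminium fluoride complex binding bead-coupled RGS8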
GSH bead fluor: compound fluoresces at 488/530 nm on GSH beads; GSH beads flow cytometry, compound fluorescence 488/530 nm; stronger effect = higher value; fluorescence (KMESF) at 10 µM; actives 0.25% (n = 190,000); in the data active means fluorescence above about 89;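 further: glutathione beads carrying GST-tagged Bcl family fusion proteins plus one bare bead set; values are compound well signal with DMSO vehicle wells as background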
RGS16-Gao HTS: modulates binding between human RGS16 and Galphao; actives 0.38% (n = 220,000); bead-based flow cytometry RGS16-Galphao binding, fluorescence; actives lie on both sides; AID 1441; binding response (% of control), % at 10 µM; call rule not given here;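 further: Galphao activated by GDP with aluminum fluoride before binding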
Active calls of the source: *; ? = inconclusive; . = no result given; ! = not active in a repeat; [ ] = remark or other dose. Hits are enriched below; roughly 1.2% of the tested compounds scored in any of these assays.

SMILES	RGS7-Gao reg	Avidin fluor	RGS4-Gao reg	RGS8-Gao	GSH bead fluor	RGS16-Gao HTS
S=c1[nH]ncn2c1cc1oc3ccccc3c12	?	9	98	94	13	96
COc1ccccc1-c1cc(C(F)(F)F)nc(S(C)(=O)=O)n1	101	10	102	104	483*	106
COc1cc2[nH]c(=O)n(CCCCCC(=O)NCCc3c[nH]c4ccccc34)c(=O)c2cc1OC	110	49*	105	100	9	100
CCOC(=O)c1ccc2nc(C)c(CCC(C)=O)c(Cl)c2c1	19*	0	19*	11*	15	8.4*
O=C(NC(c1ccccc1)c1ccccc1)c1ccc(S(=O)(=O)C(F)F)cc1	110	58*	102	100	16	102
CCc1nc2sc(C)c(C)c2c(=O)n1CCO	120	52*	130	105	28	141
O=C(Nc1ccc2ccccc2c1)c1onc2c1CCCC2	126	57*	119	100	9	111
COc1ccc(Oc2ccccc2/C=C/C(=O)O)cc1	98	33	98	100	12	101
NNC(=O)c1csc(Cc2c(Cl)sc3ccc(Cl)cc23)n1	?	8	94	99	.	98
COC(=O)c1[nH]c2ccccc2c1NC(=O)CN1CCCCCC1	106	5	106	106	25	112
COc1ccc(NC(=O)N2CCOCC2)cc1OC	101	6	100	101	261*	89
Cc1ccc(CSc2ncccc2C(=O)O)cc1	100	14	104	95	11	97
S=C(Nc1cccc2ccccc12)NN1CCOCC1	116	47*	117	104	24	116
Cc1nn(CC(=O)NCC2CCCO2)c(=O)c2ccccc12 (configuration not stated)	106	9	104	102	270*	108
O=C(Cn1[nH]c(=O)c2ccccc2c1=O)Nc1ccc2c(c1)CCC2	100	8	102	100	270*	105
O=C1CNC(=S)N1CCOc1ccccc1	?	7	95	99	.	99
O=C(CCC(=O)N(CC(=O)NC1CCCC1)C1CCCCC1)Nc1ccccn1	93	12	97	98	13	96
COC(=O)c1c(NC(=O)CSc2nnc(-c3ccco3)n2Cc2ccccc2)sc(C)c1C	104	8	100	102	268*	102
O=[N+]([O-])c1cccc(/C=N/NS(=O)(=O)c2ccccc2)c1	104	7	104	102	14	104
Nc1nc(-c2c[nH]c3ccccc23)cs1	102	36	99	99	39	100
Cc1ccsc1C(=O)OCC(=O)NCc1ccc2c(c1)OCO2	104	7	103	103	261*	105
CCOC(=O)/C=C1\SCC(=O)N1Cc1nnc(-c2ccccc2Br)o1	101	50*	98	98	22	98
CCC(C(=O)NN1C(=O)c2ccccc2C1=O)c1ccccc1 (configuration not stated)	89	10	86	101	20	88
CC(=O)Nc1ccc(S(=O)(=O)N2CCSC2c2ccc(Cl)cc2)cc1 (configuration not stated)	100	9	97	86	265*	60
Cc1c(NS(C)(=O)=O)c(=O)n(-c2ccccc2)n1C	101	5	108	112	252*	99
SMILES	RGS7-Gao reg	Avidin fluor	RGS4-Gao reg	RGS8-Gao	GSH bead fluor	RGS16-Gao HTS
CC1(c2ccccc2)NC(=O)N(CCOc2ccccc2)C1=O (configuration not stated)	102	7	103	100	263*	104
COC(=O)C1CCN(C(=O)C(C)Oc2ccc(Cl)cc2Cl)CC1 (configuration not stated)	138	57*	108	102	28	104
COc1ccc2c(c1OC)C(=O)N1N=C(c3ccc(F)cc3)CC21 (configuration not stated)	99	10	97	101	17	98
O=C(CN1CCC(NC(=O)c2ccco2)CC1)Nc1cccc2ccccc12	117	6	119	107	120*	109
CS(=O)(=O)N1CCC(C(=O)Nc2ccc(F)cc2F)CC1	118	79*	104	101	24	100
COc1ccc(CCNC(=O)/C=C/c2cc(OC)c(OC)c(OC)c2)cc1OC	?	73*	119	97	15	99
COc1cc(C(=O)NNC(=S)NC(=O)c2ccc(Cl)cc2)cc(OC)c1OC	103	20	109	99	446*	107
CCOC(=O)c1c(C)nc(C)c2c(=O)oc3ccccc3c12	98	4	95	101	13	95
c1ccc(-c2ccccc2OCCCN2CCOCC2)cc1	103	24	99	98	23	95
CCOc1ccccc1C(=O)NC(CO)C(=O)O (configuration not stated)	102	6	104	101	271*	106
O=C(NCc1ccccc1)c1ncn[nH]1	?	8	102	103	.	101
CCOC1CC(C)(C)NC(=S)N1 (configuration not stated)	103	3	107	100	7	108
O=C(Nc1ccccc1)Nc1ccccn1	?	68*!	103	97	32	104
CC1CCc2c(sc(NC(=O)c3ccccc3C(=O)O)c2C#N)C1 (configuration not stated)	128	64*	88	100	41	96
CC(=O)/C(CN1CCCCC1)=N\O	136	85*	110	101	13	103
Cn1cc(Br)c(NS(=O)(=O)c2ccc(Cl)s2)n1	?	2	56	78	.	65
COc1ccc(CN2CCN(c3ccc(F)cc3)CC2)c(OC)c1OC	138	67*	117	102	8	108
COc1ccc(NC(=O)c2ccc(COc3ccccc3Br)o2)cc1OC	94	33	96	99	14	100
COc1cc(C(F)(F)F)nc(-c2ccccn2)n1	?	11	101	102	18	104
CCOC(=O)c1nc(Nc2ccc(N3CCC(C)CC3)cc2)c2ccccc2n1	91	5	91	93	16	89
O=C(c1ccc(Cn2c(=S)[nH]c3ccc(Br)cc3c2=O)cc1)N1CCN(C2CCCCC2)CC1	85	10	85	90	27	87
Cc1cc(NC(=O)Nc2cc(F)ccc2F)no1	?	8	100	103	.	102
CCN(CC)P(=O)(Nc1ccccc1Br)c1ccc(N(C)C)cc1NC(=O)c1ccco1 (configuration not stated)	104	6	103	96	10	67
